Legend:
[1] = target: T1, Serine/threonine-protein kinase D2 (Homo sapiens) (UniProt Q9BZL6); settings: at 1 µM;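 also: mean value of PRKD2 inhibition, from the GSK PKIS screening panel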
T1 sequence (whole entry): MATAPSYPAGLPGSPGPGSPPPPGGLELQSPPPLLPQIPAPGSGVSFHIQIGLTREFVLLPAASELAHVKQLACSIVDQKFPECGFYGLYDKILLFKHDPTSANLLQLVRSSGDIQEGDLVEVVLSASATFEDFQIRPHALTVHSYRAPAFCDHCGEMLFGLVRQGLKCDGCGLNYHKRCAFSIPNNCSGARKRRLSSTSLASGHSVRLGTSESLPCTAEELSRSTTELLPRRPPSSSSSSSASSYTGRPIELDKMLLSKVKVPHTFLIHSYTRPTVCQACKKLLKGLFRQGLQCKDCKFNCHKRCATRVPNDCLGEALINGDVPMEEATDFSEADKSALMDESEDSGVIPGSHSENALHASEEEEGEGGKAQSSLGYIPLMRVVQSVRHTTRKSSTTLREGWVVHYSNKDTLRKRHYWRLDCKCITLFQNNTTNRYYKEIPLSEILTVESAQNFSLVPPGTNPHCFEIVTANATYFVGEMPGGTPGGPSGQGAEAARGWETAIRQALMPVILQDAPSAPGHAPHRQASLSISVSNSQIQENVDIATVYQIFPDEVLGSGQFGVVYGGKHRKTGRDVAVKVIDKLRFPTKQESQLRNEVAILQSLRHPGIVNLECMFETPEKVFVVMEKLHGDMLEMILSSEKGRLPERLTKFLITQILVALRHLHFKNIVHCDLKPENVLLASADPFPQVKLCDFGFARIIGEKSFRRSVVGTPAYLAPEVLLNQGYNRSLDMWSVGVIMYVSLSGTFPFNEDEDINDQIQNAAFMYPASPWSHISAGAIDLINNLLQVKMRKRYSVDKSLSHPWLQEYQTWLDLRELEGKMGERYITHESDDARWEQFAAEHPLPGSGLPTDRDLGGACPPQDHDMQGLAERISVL

[2] = target: T2, Serine/threonine-protein kinase D3 (Homo sapiens) (UniProt O94806); settings: at 0.1 µM
T2 sequence (whole entry): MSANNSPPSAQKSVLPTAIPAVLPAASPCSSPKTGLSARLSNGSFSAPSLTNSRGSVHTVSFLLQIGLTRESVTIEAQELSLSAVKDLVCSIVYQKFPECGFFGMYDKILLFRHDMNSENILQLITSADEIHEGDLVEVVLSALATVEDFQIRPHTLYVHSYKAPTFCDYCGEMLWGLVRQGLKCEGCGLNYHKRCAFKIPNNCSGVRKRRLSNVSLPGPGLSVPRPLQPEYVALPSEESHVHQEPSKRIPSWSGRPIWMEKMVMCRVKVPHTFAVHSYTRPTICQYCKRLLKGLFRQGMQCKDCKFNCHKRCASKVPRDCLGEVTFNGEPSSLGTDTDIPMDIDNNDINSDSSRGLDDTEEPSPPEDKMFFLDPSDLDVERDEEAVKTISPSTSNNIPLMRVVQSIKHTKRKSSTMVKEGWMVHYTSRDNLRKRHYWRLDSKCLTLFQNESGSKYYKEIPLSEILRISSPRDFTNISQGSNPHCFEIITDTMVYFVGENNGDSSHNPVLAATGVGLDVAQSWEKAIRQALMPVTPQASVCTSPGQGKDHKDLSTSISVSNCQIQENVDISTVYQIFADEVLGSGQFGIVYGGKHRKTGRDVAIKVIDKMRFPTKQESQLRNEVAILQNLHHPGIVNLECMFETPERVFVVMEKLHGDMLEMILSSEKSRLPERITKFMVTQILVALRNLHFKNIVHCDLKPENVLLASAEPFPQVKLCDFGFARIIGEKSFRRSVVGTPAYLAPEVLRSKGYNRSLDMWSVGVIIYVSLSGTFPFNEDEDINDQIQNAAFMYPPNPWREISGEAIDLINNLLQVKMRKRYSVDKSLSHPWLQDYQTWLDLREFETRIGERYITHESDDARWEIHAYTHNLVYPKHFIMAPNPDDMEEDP

[3] = target: T2, Serine/threonine-protein kinase D3 (Homo sapiens); settings: at 1 µM
[4] = target: T3, cGMP-dependent protein kinase 1 (Homo sapiens) (UniProt Q13976); settings: at 0.1 µM
T3 sequence (whole entry): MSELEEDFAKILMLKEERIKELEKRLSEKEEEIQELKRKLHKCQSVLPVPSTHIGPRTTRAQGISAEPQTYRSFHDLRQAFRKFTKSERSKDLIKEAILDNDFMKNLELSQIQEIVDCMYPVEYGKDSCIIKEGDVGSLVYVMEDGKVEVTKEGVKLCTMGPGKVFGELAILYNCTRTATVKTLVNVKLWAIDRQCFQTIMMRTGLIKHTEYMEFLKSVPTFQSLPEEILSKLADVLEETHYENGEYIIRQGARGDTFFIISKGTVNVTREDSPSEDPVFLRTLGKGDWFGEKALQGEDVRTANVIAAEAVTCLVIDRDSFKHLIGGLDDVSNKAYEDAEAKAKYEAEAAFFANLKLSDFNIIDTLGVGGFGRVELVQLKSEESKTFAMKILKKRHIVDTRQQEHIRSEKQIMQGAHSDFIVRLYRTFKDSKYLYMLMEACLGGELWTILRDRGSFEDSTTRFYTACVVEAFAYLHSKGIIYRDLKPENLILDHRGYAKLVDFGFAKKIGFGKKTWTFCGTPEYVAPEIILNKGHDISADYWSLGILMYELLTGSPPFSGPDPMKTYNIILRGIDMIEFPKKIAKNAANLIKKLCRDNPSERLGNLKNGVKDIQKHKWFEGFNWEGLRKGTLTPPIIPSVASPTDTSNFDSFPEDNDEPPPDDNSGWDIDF

[5] = target: T3, cGMP-dependent protein kinase 1 (Homo sapiens); settings: at 1 µM
[6] = target: T4, cGMP-dependent protein kinase 2 (Homo sapiens) (UniProt Q13237); settings: at 0.1 µM
T4 sequence (whole entry): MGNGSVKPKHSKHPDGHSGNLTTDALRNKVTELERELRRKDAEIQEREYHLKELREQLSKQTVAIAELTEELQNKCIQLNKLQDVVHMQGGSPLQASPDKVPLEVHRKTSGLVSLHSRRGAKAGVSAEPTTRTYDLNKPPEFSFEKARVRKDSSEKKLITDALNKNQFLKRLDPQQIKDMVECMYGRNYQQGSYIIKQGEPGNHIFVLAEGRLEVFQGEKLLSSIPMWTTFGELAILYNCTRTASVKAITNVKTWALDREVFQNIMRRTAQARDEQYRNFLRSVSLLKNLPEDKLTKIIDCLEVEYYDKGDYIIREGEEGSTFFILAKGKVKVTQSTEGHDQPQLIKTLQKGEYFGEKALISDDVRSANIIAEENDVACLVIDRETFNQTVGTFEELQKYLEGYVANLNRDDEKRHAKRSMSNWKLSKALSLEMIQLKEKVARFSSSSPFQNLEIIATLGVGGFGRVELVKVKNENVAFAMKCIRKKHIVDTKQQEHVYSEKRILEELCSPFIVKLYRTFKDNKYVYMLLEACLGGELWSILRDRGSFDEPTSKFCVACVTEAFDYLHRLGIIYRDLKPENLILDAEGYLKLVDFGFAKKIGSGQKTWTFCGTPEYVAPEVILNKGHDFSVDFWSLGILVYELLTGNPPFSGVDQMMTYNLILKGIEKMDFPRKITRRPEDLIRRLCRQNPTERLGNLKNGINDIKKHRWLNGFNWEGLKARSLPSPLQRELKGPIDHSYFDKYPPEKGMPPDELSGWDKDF

[7] = target: T4, cGMP-dependent protein kinase 2 (Homo sapiens); settings: at 1 µM
[8] = target: T5, cAMP-dependent protein kinase catalytic subunit PRKX (Homo sapiens) (UniProt P51817); settings: at 0.1 µM
T5 sequence (whole entry): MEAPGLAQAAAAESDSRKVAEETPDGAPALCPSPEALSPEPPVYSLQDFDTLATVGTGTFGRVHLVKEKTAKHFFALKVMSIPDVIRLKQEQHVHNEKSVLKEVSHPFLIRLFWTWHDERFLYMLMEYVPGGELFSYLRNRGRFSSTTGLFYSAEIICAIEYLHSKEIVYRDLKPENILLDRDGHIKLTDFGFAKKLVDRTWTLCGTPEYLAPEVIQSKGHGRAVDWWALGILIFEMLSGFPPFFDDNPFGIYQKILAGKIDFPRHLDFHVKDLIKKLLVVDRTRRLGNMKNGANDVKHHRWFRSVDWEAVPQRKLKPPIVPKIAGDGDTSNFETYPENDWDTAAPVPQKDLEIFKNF

[9] = target: T5, cAMP-dependent protein kinase catalytic subunit PRKX (Homo sapiens); settings: at 1 µM
[10] = target: Rho-associated protein kinase 1 (Homo sapiens) (UniProt Q13464); settings: at 0.1 µM
[11] = target: Rho-associated protein kinase 1 (Homo sapiens) (UniProt Q13464); settings: at 1 µM
[12] = target: Rho-associated protein kinase 2 (Homo sapiens) (UniProt O75116); settings: at 0.1 µM
[13] = target: Rho-associated protein kinase 2 (Homo sapiens) (UniProt O75116); settings: at 1 µM
[14] = target: Ribosomal protein S6 kinase alpha-1 (Homo sapiens) (UniProt Q15418); settings: at 0.1 µM
[15] = target: Ribosomal protein S6 kinase alpha-1 (Homo sapiens) (UniProt Q15418); settings: at 1 µM
[16] = target: Ribosomal protein S6 kinase alpha-3 (Homo sapiens) (UniProt P51812); settings: at 0.1 µM
[17] = target: Ribosomal protein S6 kinase alpha-3 (Homo sapiens) (UniProt P51812); settings: at 1 µM
[18] = target: Ribosomal protein S6 kinase alpha-2 (Homo sapiens) (UniProt Q15349); settings: at 0.1 µM
[19] = target: Ribosomal protein S6 kinase alpha-2 (Homo sapiens) (UniProt Q15349); settings: at 1 µM
[20] = target: Ribosomal protein S6 kinase alpha-6 (Homo sapiens) (UniProt Q9UK32); settings: at 0.1 µM;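 also: reported value is the mean inhibition of RSK4, from the GSK PKIS kinase inhibitor screen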
Ribosomal protein S6 kinase alpha-6 (Homo sapiens), sequence (Q9UK32 whole entry): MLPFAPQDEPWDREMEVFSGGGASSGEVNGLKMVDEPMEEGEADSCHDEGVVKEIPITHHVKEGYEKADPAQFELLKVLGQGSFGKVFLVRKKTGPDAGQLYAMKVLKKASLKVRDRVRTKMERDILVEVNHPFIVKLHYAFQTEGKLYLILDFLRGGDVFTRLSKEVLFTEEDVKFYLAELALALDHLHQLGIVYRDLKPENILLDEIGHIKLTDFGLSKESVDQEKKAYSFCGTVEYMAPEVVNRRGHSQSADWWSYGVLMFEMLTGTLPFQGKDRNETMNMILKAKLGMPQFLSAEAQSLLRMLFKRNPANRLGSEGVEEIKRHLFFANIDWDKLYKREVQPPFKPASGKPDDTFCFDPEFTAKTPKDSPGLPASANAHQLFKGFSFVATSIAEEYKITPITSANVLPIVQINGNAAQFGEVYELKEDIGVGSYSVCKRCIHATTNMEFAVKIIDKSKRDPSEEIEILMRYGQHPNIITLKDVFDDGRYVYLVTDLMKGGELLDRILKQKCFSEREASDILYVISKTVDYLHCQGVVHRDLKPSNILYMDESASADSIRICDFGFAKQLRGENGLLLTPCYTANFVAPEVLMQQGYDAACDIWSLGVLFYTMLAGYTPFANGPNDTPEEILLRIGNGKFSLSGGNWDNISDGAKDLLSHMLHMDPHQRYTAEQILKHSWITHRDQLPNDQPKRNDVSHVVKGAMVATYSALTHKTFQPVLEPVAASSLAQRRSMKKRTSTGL

Ribosomal protein S6 kinase alpha-2 (Homo sapiens), sequence (Q15349 whole entry): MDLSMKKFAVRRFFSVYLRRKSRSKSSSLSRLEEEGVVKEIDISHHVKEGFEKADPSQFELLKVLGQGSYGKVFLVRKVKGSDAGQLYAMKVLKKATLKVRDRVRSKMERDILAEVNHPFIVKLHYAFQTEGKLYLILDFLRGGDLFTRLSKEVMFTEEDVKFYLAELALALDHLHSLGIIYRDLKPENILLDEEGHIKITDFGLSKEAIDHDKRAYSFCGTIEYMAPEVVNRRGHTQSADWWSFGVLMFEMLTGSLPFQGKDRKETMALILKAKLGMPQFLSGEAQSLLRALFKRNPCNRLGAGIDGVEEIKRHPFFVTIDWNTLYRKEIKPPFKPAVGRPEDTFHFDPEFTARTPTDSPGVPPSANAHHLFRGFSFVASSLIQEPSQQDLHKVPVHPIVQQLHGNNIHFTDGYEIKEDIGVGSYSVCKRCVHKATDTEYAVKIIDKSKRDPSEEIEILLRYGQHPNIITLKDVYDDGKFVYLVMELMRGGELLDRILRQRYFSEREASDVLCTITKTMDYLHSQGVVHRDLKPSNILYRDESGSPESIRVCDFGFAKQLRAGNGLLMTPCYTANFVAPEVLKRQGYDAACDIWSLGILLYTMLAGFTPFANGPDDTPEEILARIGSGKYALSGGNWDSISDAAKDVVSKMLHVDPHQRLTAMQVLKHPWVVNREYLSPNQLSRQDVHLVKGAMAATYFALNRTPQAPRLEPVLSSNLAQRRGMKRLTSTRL
Ribosomal protein S6 kinase alpha-1 (Homo sapiens), sequence (Q15418 whole entry): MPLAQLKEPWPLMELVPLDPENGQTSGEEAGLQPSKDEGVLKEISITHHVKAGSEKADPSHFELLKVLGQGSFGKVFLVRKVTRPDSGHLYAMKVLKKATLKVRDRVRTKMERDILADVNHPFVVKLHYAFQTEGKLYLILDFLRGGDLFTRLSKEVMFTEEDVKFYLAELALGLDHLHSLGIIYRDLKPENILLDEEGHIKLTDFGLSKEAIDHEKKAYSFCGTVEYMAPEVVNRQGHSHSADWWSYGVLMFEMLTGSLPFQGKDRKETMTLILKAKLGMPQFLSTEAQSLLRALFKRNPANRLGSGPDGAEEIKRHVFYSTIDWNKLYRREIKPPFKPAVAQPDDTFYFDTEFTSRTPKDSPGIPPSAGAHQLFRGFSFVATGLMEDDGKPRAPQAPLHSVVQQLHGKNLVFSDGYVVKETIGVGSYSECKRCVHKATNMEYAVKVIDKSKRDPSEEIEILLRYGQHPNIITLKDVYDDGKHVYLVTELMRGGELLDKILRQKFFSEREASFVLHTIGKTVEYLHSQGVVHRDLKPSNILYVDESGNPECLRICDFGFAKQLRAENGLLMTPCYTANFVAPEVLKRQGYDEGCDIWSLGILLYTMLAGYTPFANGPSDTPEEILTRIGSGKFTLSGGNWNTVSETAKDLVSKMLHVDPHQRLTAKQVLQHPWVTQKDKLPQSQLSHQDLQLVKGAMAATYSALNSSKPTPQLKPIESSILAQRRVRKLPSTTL
Rho-associated protein kinase 2 (Homo sapiens), sequence (O75116 whole entry, looked up): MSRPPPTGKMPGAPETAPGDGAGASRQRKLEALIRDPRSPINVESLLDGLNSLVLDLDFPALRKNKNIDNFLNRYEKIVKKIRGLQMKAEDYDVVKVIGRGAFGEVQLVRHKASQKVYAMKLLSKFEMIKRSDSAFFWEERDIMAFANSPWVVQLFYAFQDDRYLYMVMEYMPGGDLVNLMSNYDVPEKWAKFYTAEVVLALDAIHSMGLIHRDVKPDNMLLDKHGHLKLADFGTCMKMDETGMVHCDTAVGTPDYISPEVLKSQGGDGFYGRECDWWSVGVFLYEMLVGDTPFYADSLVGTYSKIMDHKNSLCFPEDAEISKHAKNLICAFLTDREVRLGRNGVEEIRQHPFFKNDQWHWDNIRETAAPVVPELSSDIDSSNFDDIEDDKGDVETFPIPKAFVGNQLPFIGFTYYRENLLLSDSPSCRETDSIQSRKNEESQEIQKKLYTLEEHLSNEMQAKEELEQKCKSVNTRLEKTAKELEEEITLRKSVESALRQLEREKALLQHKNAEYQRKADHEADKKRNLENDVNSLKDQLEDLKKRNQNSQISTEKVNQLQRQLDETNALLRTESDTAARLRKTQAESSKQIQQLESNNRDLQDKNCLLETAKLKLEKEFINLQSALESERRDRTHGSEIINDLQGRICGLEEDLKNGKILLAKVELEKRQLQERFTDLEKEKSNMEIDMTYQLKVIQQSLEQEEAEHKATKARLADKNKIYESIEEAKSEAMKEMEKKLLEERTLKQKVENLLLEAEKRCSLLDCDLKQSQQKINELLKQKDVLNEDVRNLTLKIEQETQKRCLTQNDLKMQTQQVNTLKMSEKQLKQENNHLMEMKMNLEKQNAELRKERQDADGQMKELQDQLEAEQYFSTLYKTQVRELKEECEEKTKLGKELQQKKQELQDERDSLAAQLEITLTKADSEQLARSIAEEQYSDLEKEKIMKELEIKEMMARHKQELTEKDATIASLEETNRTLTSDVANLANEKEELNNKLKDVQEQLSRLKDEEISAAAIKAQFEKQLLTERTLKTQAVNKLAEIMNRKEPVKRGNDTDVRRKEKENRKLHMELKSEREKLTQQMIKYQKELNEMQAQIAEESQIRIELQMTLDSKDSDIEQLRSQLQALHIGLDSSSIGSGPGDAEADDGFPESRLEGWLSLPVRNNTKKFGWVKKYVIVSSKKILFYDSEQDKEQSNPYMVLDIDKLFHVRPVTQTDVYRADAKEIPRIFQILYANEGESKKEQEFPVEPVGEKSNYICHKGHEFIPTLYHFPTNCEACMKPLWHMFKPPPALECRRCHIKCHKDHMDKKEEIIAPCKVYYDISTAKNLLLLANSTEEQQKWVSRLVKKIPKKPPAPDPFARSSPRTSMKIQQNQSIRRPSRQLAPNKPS
Ribosomal protein S6 kinase alpha-3 (Homo sapiens), sequence (P51812 whole entry): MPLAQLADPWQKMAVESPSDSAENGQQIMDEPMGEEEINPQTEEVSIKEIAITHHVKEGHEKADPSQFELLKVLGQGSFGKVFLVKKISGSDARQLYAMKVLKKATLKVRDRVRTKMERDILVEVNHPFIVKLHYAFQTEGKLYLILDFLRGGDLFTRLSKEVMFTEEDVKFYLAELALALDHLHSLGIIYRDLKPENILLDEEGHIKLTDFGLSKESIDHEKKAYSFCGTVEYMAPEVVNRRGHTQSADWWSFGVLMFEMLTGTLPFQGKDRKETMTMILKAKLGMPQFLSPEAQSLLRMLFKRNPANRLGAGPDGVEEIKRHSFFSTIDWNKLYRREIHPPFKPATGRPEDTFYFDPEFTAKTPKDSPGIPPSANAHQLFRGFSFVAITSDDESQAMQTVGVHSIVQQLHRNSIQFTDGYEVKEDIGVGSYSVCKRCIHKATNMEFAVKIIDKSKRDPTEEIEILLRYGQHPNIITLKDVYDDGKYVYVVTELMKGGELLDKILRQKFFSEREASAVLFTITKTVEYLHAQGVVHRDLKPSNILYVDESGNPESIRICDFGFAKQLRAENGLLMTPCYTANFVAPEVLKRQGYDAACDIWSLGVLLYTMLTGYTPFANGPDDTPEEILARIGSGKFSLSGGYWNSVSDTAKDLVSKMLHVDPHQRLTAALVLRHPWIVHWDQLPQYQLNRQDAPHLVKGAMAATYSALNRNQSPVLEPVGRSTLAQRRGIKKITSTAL

| Structure (SMILES) | inhibition [1] [%] | inhibition [2] [%] | inhibition [3] [%] | inhibition [4] [%] | inhibition [5] [%] | inhibition [6] [%] | inhibition [7] [%] | inhibition [8] [%] | inhibition [9] [%] | inhibition [10] [%] | inhibition [11] [%] | inhibition [12] [%] | inhibition [13] [%] | inhibition [14] [%] | inhibition [15] [%] | inhibition [16] [%] | inhibition [17] [%] | inhibition [18] [%] | inhibition [19] [%] | inhibition [20] [%] |
| --- | --- | --- | --- | --- | --- | --- | --- | --- | --- | --- | --- | --- | --- | --- | --- | --- | --- | --- | --- | --- |
| c1ccc(COc2ccc(Nc3ncnc4ccc(-c5ccco5)cc34)cc2)cc1 | 2.58 | 1.12 | 1.43 | -0.44 | 0.71 | 0.02 | 1.35 | 2.22 | 0.89 | 0.21 | -0.24 | 1.39 | 0.1 | -0.1 | 1.39 | 2.07 | 2.71 | 1.13 | 0.34 | 0.12 |
| CS(=O)(=O)CCNCc1coc(-c2ccc3ncnc(Nc4ccc(OCc5ccccc5)cc4)c3c2)c1 | 2.1 | 2.3 | 3.06 | 1.72 | 3.25 | 1.73 | 3.41 | 1.12 | 0.96 | 0.65 | 1.33 | 1.66 | 1.35 | 2.08 | 2.82 | 2.71 | 3.03 | 3.38 | 3.14 | 2.43 |
| Fc1ccc(-c2cc(-c3c[nH]nc3-c3ccccn3)ccn2)cc1 | 32.4 | 6.2 | 20.5 | 1.49 | 4.77 | 1.37 | 2.9 | 1.98 | 5.03 | -0.11 | 1.54 | 2.91 | 7.8 | 1.71 | 5.2 | 0.81 | 3.36 | 1.61 | 2.64 | -0.68 |
| CCc1nn2ncccc2c1-c1ccnc(NC2CC2)n1 | 3.14 | 1.73 | 2.57 | 1.92 | 3.59 | 0.96 | 3.27 | 1.66 | 0.72 | 0.66 | 1.83 | 1.74 | 2.93 | 1.29 | 2.08 | 1.54 | 0.91 | 3.18 | 2.75 | 1.44 |
| CC(=O)Nc1cccc(C#Cc2cncnc2Nc2ccc(OCc3cccc(F)c3)c(Cl)c2)c1 | 3.79 | 2.13 | 2.46 | 3.13 | 3.55 | 2.86 | 1.98 | 1.66 | 1.17 | 1.07 | 0.67 | 0.44 | 0.1 | 0.12 | -1.94 | 0.9 | -0.35 | 1.46 | 0.33 | 0.92 |
| Cc1ccc2c(-c3ccnc(Nc4ccccc4)n3)c(-c3ccc(F)cc3)nn2n1 | 87 | 18.6 | 80.7 | 1.32 | 2.92 | 3.01 | 2.49 | 1.83 | -0.36 | 1.01 | 1.37 | 2.77 | 2.45 | 1.84 | 4.63 | 0.24 | 0.63 | 2.02 | 2.16 | 0.84 |
| CC(=O)NCc1cccc(C#Cc2cncnc2Nc2ccc(OCc3cccc(F)c3)c(Cl)c2)c1 | 2.16 | 1.12 | 1.92 | 1.14 | 1.95 | 1.31 | 2.28 | 1.14 | 2.2 | 0.02 | 2.63 | 3.83 | 3.71 | 0.02 | 0.7 | 0.76 | 1.97 | 1.51 | 1.36 | 0.19 |

Reference: ChEMBL document CHEMBL1961873, “Compounds: GSK PKIS; Assays: Nanosyn kinase panel” (2012)
